# PubChem BioAssay (NCI)
# About 83,000 compounds went through this panel and 20% of them were active in at least one assay; those are over-represented in the sample as a whole.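 Note: values are percent growth. 100 is the growth of untreated cells, values between 100 and 0 indicate rising inhibition; between -100 and 0 indicates cell death.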 Values without a mark were called inactive. Activity calls are given as the source filed them. Rule for the calls: active = growth percent below 10; inactive = the rest.
# Legend:
# Test in all cases: NCI-60 one-dose screen, 48 h (100 = growth as untreated, 0 = no growth, -100 = all killed)
# Details in all cases: 10 µM unless noted
# SR leukemia = tested on: SR leukemia
# RPMI-8226 leukemia = tested on: RPMI-8226 leukemia
# OVCAR-8 ovarian = tested on: OVCAR-8 ovarian
# OVCAR-5 ovarian = tested on: OVCAR-5 ovarian
# OVCAR-4 ovarian = tested on: OVCAR-4 ovarian
# SK-OV-3 ovarian = tested on: SK-OV-3 ovarian
# IGROV1 ovarian = tested on: IGROV1 ovarian
# OVCAR-3 ovarian = tested on: OVCAR-3 ovarian
# HS 578T breast = tested on: HS 578T breast
# NCI/ADR-RES ovarian = tested on: NCI/ADR-RES ovarian
# T-47D breast = tested on: T-47D breast
# BT-549 breast = tested on: BT-549 breast
# MDA-MB-435 melanoma = tested on: MDA-MB-435 melanoma
# SW-620 colon = tested on: SW-620 colon
# MCF7 breast = tested on: MCF7 breast
# HCT-116 colon = tested on: HCT-116 colon
# KM12 colon = tested on: KM12 colon
# HCC-2998 colon = tested on: HCC-2998 colon
SMILES,growth (SR leukemia),growth (RPMI-8226 leukemia),growth (OVCAR-8 ovarian),growth (OVCAR-5 ovarian),growth (OVCAR-4 ovarian),growth (SK-OV-3 ovarian),growth (IGROV1 ovarian),growth (OVCAR-3 ovarian),growth (HS 578T breast),growth (NCI/ADR-RES ovarian),growth (T-47D breast),growth (BT-549 breast),growth (MDA-MB-435 melanoma),growth (SW-620 colon),growth (MCF7 breast),growth (HCT-116 colon),growth (KM12 colon),growth (HCC-2998 colon)
N#C/C(=C\c1cn(Cc2ccccc2)c2ccccc12)C(=O)Nc1ncc(Cc2ccccc2Cl)s1,8.65% (active),67.6%,6.09% (active),-2.57% (active),-74.6% (active),9.54% (active),9.54% (active),-19.1% (active),21.7%,15%,-29.3% (active),52.8%,-15.1% (active),2.61% (active),23.8%,0.288% (active),26.4%,
COc1cccc(Nc2ncnc3cc(NC(=O)CCl)ccc23)c1,-23.3% (active),-44.8% (active),-36.6% (active),-82.2% (active),-59.5% (active),-15.9% (active),-64.7% (active),-82.9% (active),-15.4% (active),-26.4% (active),-32.6% (active),-28.7% (active),-82% (active),-73.6% (active),-8.63% (active),,-68.5% (active),23%
COc1ccc(C[n+]2c3ccccc3n3c4ccc(N)cc4ccc32)c(OC)c1OC,41.2%,15.1%,46.8%,99.6%,55.5%,70%,73.9%,50.9%,43.5%,103%,5.52% (active),5.31% (active),53.9%,82.1%,31.9%,71.9%,19.9%,
C=C(C)[C@@H]1CC[C@]2(COC(C)=O)CC[C@]3(C)[C@H](CC[C@@H]4[C@@]5(C)CCCN(C(C)=O)C(C)(C)[C@@H]5CC[C@]43C)[C@@H]12,-35.6% (active),-6.5% (active),48.6%,59.2%,50.7%,111%,57.6%,88.3%,73.3%,66.9%,10.9%,88.6%,4.85% (active),-53.9% (active),19.7%,,5.81% (active),-28.8% (active)
CCN(CC)CCN1C(=O)c2c(c(C)c3c(oc4ccc(O)cc43)c2C)C1=O,28.5%,-37.3% (active),-5.2% (active),97.6%,14.9%,101%,1.64% (active),-68.2% (active),72.9%,21.7%,0.129% (active),105%,76.9%,2.51% (active),4.29% (active),,32.3%,23.5%
CN1CCN(C(=O)C(C)(C)c2ccc(C(=O)Nc3cn4cc(-c5ccncc5)ccc4n3)cc2)CC1,11.8%,10.7%,14.6%,18.3%,2.83% (active),9.33% (active),6.72% (active),-37.4% (active),-6.52% (active),21.1%,3.75% (active),7.86% (active),14.2%,11.1%,-0.0814% (active),5.31% (active),7.82% (active),
NC1(CO)COC(c2ccccc2)OC1 (stereo not drawn),83.5%,108%,103%,94.9%,130%,101%,104%,126%,106%,113%,103%,124%,117%,111%,111%,,107%,126%
COC(=O)C(Cc1ccccc1)NC(=O)c1ccc(NC(=O)c2[nH]c(C)c(Cl)c2Cl)c(OC(C)C)c1 (stereo not drawn),17.4%,57.9%,-29.8% (active),93.2%,39.7%,99.1%,83.1%,12.9%,62.1%,31.4%,36.5%,82.1%,100%,42.4%,32.8%,0.768% (active),39.8%,
FC(F)(F)c1ccc(Cn2cc(CSc3nc4ccccc4s3)nn2)cc1,96.3%,96.7%,91%,98.6%,94.8%,104%,97.7%,105%,88.6%,95.7%,90%,92.3%,101%,98.1%,92.8%,98.2%,99%,
